Data as given in PubChem BioAssay (NCATS).
Values joined by “and” are separate entries in the source; they are usually repeats but may differ in a detail not shown here. Equal entries are not always repeated. Inconclusive results are not listed. A call without a number means that no potency is given here. A structure can be active in one record and inactive in another. Active and inactive are the calls of the source. Unless noted, the call rests on the fitted dose curve.

What was measured:
[1] = target: Protein phosphatase 1D (Homo sapiens) (UniProt O15297); assay: Rhodamine-PBP qHTS Assay for Modulators of WT P53-Induced Phosphatase 1 (WIP1) (AID 1347425; active means well fitted curve in the direction sought with a large enough effect; an effect the other way counts as inactive or inconclusive)
Procedure, shortened: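 Steps: enzyme with Rh-PBP sensor and compounds, room-temperature incubation of 1 hr, baseline read, addition of VEPPL-pS-QETFS (10 uM final), kinetic fluorescence reads at 525/598 nm. Activity equals final minus baseline signal.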

[2] = Primary qHTS for inhibitors of SARS-S pseudo-typed particle cell entry (AID 1479145); further: nearly all actives have a fitted effect of over 45% in size; further: potency means the concentration at half of the fitted maximal effect
[3] = Primary qHTS for Huh7 cytotoxicity: counterscreen for inhibitors of MERS-S pseudotyped particle cell entry (AID 1479147); further: potency means the concentration at half of the fitted maximal effect
[4] = Primary qHTS for inhibitors of MERS-S pseudo-typed particle cell entry (AID 1479149); further: nearly all actives have a fitted effect of over 60% in size; further: potency means the concentration at half of the fitted maximal effect
[5] = Primary qHTS for Vero E6 cytotoxicity: counterscreen for inhibitors of SARS-S pseudo-typed particle cell entry (AID 1479150)
[6] = Primary qHTS for inhibitors of La Crosse Virus (LACV) - induced cell death in SH-SY5Y cells (AID 1508616; active means well fitted curve in the direction sought with a large enough effect; an effect the other way counts as inactive or inconclusive;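 further: top concentration of the series differs between compounds; higher means more rescue of cells from virus-induced death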)
Procedure, shortened: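 Luminescent ATP readout (ATPLite 1step, 5 min room temperature) measured rescue from LACV-induced death after 6 days of infection at 0.01 MOI; normalized to infected DMSO wells and uninfected DMSO wells.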

[7] = Validation qHTS assay for inhibitors of Activation Induced Cytidine Deaminase (AID): UDG Counterscreen signal (AID 1347427; active means well fitted curve in the direction sought with a large enough effect; an effect the other way counts as inactive or inconclusive)
Procedure, shortened: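 Counterscreen read of UDG activity (2 U/mL, 4/3x) in the FRET deamination format with AID (1 uM, 4/3x), DJC20/DJC23 substrates (250 nM, 4x), 4 h at room temperature. NaOH stop, fluorescence at 560 ex/665 em.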

[8] = target: Single-stranded DNA cytosine deaminase (Homo sapiens) (UniProt Q9GZX7); assay: Validation qHTS assay for inhibitors of Activation Induced Cytidine Deaminase (AID): AID signal (AID 1347429; active means well fitted curve in the direction sought with a large enough effect; an effect the other way counts as inactive or inconclusive)
Procedure, shortened: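 AID and UDG were combined and compounds added at final up to 114 uM, then DJC20/DJC23 FRET substrate was added for 4 hr at room temperature. NaOH was then added for 30 min before fluorescence was read at 540/590 nm.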

Protein phosphatase 1D (Homo sapiens), sequence (O15297 whole entry, looked up): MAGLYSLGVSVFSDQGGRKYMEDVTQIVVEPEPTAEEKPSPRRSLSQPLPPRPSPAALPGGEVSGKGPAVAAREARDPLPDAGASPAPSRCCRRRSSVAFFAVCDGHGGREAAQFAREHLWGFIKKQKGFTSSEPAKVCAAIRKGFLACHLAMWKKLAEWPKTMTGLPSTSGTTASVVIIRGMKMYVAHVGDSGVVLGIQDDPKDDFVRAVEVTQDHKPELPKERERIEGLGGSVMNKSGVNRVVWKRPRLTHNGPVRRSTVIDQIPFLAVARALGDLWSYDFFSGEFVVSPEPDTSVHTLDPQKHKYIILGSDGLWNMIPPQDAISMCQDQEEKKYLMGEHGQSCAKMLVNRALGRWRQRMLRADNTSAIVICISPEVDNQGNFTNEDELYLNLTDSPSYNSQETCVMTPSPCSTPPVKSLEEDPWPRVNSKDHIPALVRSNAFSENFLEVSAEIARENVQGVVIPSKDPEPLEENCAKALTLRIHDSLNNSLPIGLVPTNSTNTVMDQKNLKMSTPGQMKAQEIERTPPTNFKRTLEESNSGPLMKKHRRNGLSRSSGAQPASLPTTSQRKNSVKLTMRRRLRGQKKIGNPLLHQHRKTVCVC
Single-stranded DNA cytosine deaminase (Homo sapiens), sequence (Q9GZX7 whole entry, looked up): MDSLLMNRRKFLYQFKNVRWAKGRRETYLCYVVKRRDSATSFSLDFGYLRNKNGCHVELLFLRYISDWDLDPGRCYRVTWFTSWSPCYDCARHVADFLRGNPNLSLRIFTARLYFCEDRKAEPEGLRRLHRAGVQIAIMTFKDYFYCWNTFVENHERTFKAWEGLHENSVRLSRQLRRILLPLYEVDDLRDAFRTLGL

In the case of `CCC(C(N)=O)N1CCCC1=O` (stereo not drawn), the outcome [1] is reported as “inactive”, the Potency [2] is reported as “inactive” and the Potency [3] is reported as “inactive”. The Potency [4] was “inactive”, the Potency [5] was “inactive” and the Potency [6] was “inactive”.
With `Clc1ccc(COC(Cn2ccnc2)c2ccc(Cl)cc2Cl)cc1` (stereo not drawn) the outcome [1] was “inactive”, the Potency [3] was “inactive” and the Potency [4] was 25.1 µM (active). The Potency [5] was “inactive” and the Potency [6] was “inactive”.
In the case of `CCC(COC(=O)c1cc(OC)c(OC)c(OC)c1)(c1ccccc1)N(C)C` (stereo not drawn), the outcome [1] is reported as “inactive”, the Potency [3] is reported as “inactive” and the Potency [5] is reported as “inactive”. The Potency [6] was “inactive”.
For `CO[C@]12CC[C@@]3(C[C@@H]1[C@](C)(O)C(C)(C)C)[C@@H]1Cc4ccc(O)c5c4[C@@]3(CCN1CC1CC1)[C@H]2O5`, the outcome [1] was “inactive” and the Potency [6] was “inactive”.
With `Oc1ccccc1-c1ccccc1` the outcome [1] was “inactive”, the Potency [3] was “inactive” and the Potency [4] was “inactive”. The Potency [5] was “inactive” and the Potency [6] was “inactive”.
For `C#CCOC(C(=O)OCCN(C)C)(c1ccccc1)c1ccccc1`, the outcome [1] was “inactive” and the Potency [6] was “inactive”.
With `CC(C)=CC1C(C(=O)OCc2cccc(Oc3ccccc3)c2)C1(C)C` (stereo not drawn) the outcome [1] was “inactive”, the Potency [2] was “inactive” and the Potency [3] was “inactive”. For the same compound, the Potency [4] was “inactive”, the Potency [5] was “inactive” and the Potency [6] was “inactive”.
In the case of `Oc1cccc2cccnc12`, the outcome [1] is reported as “inactive”, the Potency [2] is reported as “inactive” and the Potency [3] is reported as “inactive”. The Potency [4] was “inactive and 3.55 µM (active)”, the Potency [5] was “inactive” and the Potency [6] was “inactive”.
With `CC(C)(N)Cc1ccc(Cl)cc1` the outcome [1] was “inactive” and the Potency [6] was “inactive”.
In the case of `Cc1cc(C)cc(OCC2CNC(=O)O2)c1` (stereo not drawn), the Potency [2] is reported as “inactive”, the Potency [3] is reported as “inactive” and the Potency [4] is reported as “inactive”. For the same compound, the Potency [5] was “inactive”.
For `CC(C)NCC(O)c1ccc(O)c(O)c1` (stereo not drawn), the Potency [2] was “inactive”, the Potency [3] was “inactive” and the Potency [4] was “inactive”. The Potency [5] was “inactive”.
With `CN1C(CCl)Nc2cc(Cl)c(S(N)(=O)=O)cc2S1(=O)=O` (stereo not drawn) the Potency [2] was “inactive”, the Potency [3] was “inactive” and the Potency [4] was “inactive”. The Potency [5] was “inactive”.
With `O=NN(CCCl)C(=O)NCCCl` the Potency [2] was “inactive”, the Potency [3] was “inactive” and the Potency [4] was “inactive”. The Potency [5] was “inactive”.
In the case of `CCCSc1ccc2nc(NC(=O)OC)[nH]c2c1`, the Potency [2] is reported as “inactive”, the Potency [3] is reported as “inactive” and the Potency [4] is reported as “inactive”.
In the case of `CCN(CC)CCOC(=O)C(O)(c1ccccc1)c1ccccc1`, the outcome [1] is reported as “inactive” and the Potency [6] is reported as “inactive”.
In the case of `NC(=O)C(c1ccccc1)(c1ccccc1)[C@@H]1CCN(CCc2ccc3c(c2)CCO3)C1`, the Potency [2] is reported as “inactive”, the Potency [3] is reported as “inactive” and the Potency [4] is reported as “inactive”. The Potency [5] was “inactive”.
With `CN1C[C@H]2c3ccccc3Oc3ccc(Cl)cc3[C@@H]2C1` the Potency [2] was “inactive”.
With `Cc1nc(-c2ccc(OCC(C)C)c(C#N)c2)sc1C(=O)O` the Potency [2] was “inactive”, the Potency [3] was “inactive” and the Potency [4] was “inactive”.
For `Nc1nc2c(ncn2COC(CO)CO)c(=O)[nH]1`, the Potency [2] was “inactive”, the Potency [3] was “inactive” and the Potency [4] was “inactive”. The Potency [5] was “inactive”.
In the case of `CCN(C(C)=O)c1cccc(-c2ccnc3c(C#N)cnn23)c1`, the outcome [1] is reported as “inactive” and the Potency [6] is reported as “inactive”.
With `O=C1C(=O)c2ccccc2C(O)=C1C1CCC(c2ccc(Cl)cc2)CC1` (stereo not drawn) the Potency [2] was 0.891 µM (active), the Potency [3] was “inactive” and the Potency [4] was 22.4 µM (active).
In the case of `CC(C)Oc1ccc2c(=O)c(-c3ccccc3)coc2c1`, the Potency [2] is reported as “inactive”.
With `Cc1ccc2c(c1)C1CN(C)CCC1N2` (stereo not drawn) the outcome [1] was “inactive” and the Potency [6] was “inactive”.
With `CC1(C)NC(=O)N(c2ccc([N+](=O)[O-])c(C(F)(F)F)c2)C1=O` the Potency [2] was 35.5 µM (active) and the Potency [3] was “inactive”.
With `CN(C)CCOC(c1ccc(Cl)cc1)c1ccccn1` (stereo not drawn) the Potency [2] was “inactive”, the Potency [3] was “inactive” and the Potency [4] was “inactive”.
For `C[C@@H](O)[C@H]1C(=O)N2C(C(=O)O)=C(S[C@@H]3CN[C@H](C(=O)N(C)C)C3)[C@H](C)[C@H]12`, the Potency [2] was “inactive”, the Potency [3] was “inactive” and the Potency [4] was “inactive”. The Potency [5] was “inactive”.
For `O=C1NC(c2ccccc2)(c2ccccc2)C(=O)N1COP(=O)(O)O`, the Potency [2] was “inactive”, the Potency [3] was “inactive” and the Potency [4] was “inactive”. The Potency [5] was “inactive”.
For `CC(C)CC(N(C)C)C1(c2ccc(Cl)cc2)CCC1` (stereo not drawn), the outcome [1] was “inactive” and the Potency [6] was “inactive”.
With `C=C(CC)C(=O)c1ccc(OCC(=O)O)c(Cl)c1Cl` the Potency [2] was “inactive”, the Potency [3] was “inactive” and the Potency [4] was “inactive”. For the same compound, the Potency [5] was “inactive”.
In the case of `NC[C@H](O)c1ccc(O)c(O)c1`, the Potency [2] is reported as “inactive”, the Potency [3] is reported as “inactive” and the Potency [4] is reported as “inactive”. For the same compound, the Potency [5] was “inactive”.
With `CCOP(=S)(OCC)Oc1cc(C)nc(C(C)C)n1` the outcome [1] was “inactive” and the Potency [6] was “inactive”.
For `COc1ccc(C(=O)c2c(C)n(CCN3CCOCC3)c3ccccc23)cc1`, the outcome [1] was “inactive” and the Potency [6] was “inactive”.
In the case of `O=C(NC(O)C(Cl)(Cl)Cl)NC(O)C(Cl)(Cl)Cl` (stereo not drawn), the outcome [1] is reported as “inactive” and the Potency [6] is reported as “inactive”.
With `COc1cc2c(c(OC)c1OC)-c1ccc(OC)c(=O)cc1[C@@H](NC(C)=O)CC2` the Potency [2] was “inactive”, the Potency [3] was “inactive” and the Potency [4] was “inactive”.
For `O=C(O)c1cn(C2CC2)c2cc(N3CCNCC3)c(F)cc2c1=O`, the Potency [2] was “inactive”, the Potency [3] was “inactive” and the Potency [4] was “inactive”. For the same compound, the Potency [5] was “inactive”.
In the case of `CC(C)Nc1cccnc1N1CCN(C(=O)c2cc3cc(NS(C)(=O)=O)ccc3[nH]2)CC1`, the Potency [2] is reported as “inactive”, the Potency [3] is reported as “inactive” and the Potency [4] is reported as “inactive”.
With `COc1cc2ncnc(Nc3ccc(F)c(Cl)c3)c2cc1OCCCN1CCOCC1` the Potency [2] was 12.6 µM (active).
In the case of `COC[C@H]1OC(=O)c2coc3c2[C@@]1(C)C1=C(C3=O)C2CCC(=O)[C@@]2(C)C[C@H]1OC(C)=O` (stereo partly drawn), the outcome [7] is reported as “inactive”, the outcome [8] is reported as “inactive” and the Potency [6] is reported as “inactive”.
For `CC(C)NCC(O)COc1cccc2[nH]ccc12` (stereo not drawn), the Potency [2] was “inactive”, the Potency [3] was “inactive” and the Potency [4] was “inactive”. The Potency [5] was “inactive”.
With `Cc1nc(Nc2ncc(C(=O)Nc3c(C)cccc3Cl)s2)cc(N2CCN(CCO)CC2)n1` the Potency [2] was “inactive” and the Potency [3] was “inactive”.
With `O=C1c2c(O)ccc(O)c2C(=O)c2c(NCCNCCO)ccc(NCCNCCO)c21` the Potency [2] was “inactive” and the Potency [3] was 25.1 µM (active).
For `COC[C@@H](NC(C)=O)C(=O)NCc1ccccc1`, the outcome [1] was “inactive” and the Potency [6] was “inactive”.
In the case of `CC[N+]1(C)CCCC(OC(=O)C(O)(c2ccccc2)c2ccccc2)C1` (stereo not drawn), the outcome [1] is reported as “inactive” and the Potency [6] is reported as “inactive”.
For `CN(C)CCc1ccc(O)cc1`, the outcome [1] was “inactive” and the Potency [6] was “inactive”.
In the case of `CC[C@]1(O)C[C@H]2CN(CCc3c([nH]c4ccccc34)[C@@](C(=O)OC)(c3cc4c(cc3OC)N(C=O)[C@H]3[C@@](O)(C(=O)OC)[C@H](OC(C)=O)[C@]5(CC)C=CCN6CC[C@]43[C@@H]65)C2)C1`, the Potency [2] is reported as “inactive” and the Potency [3] is reported as “inactive”.
With `Nc1cccc2c1CN(C1CCC(=O)NC1=O)C2=O` (stereo not drawn) the Potency [2] was “inactive”, the Potency [3] was “inactive” and the Potency [4] was “inactive”. For the same compound, the Potency [5] was “inactive”.
For `CC(=O)[C@]1(O)Cc2c(O)c3c(c(O)c2[C@@H](O[C@H]2C[C@H](N)[C@H](O)[C@H](C)O2)C1)C(=O)c1ccccc1C3=O`, the Potency [2] was 8.91 µM (active) and the Potency [3] was 7.08 µM (active).
With `CC(C)OC(=O)C(C)(C)Oc1ccc(C(=O)c2ccc(Cl)cc2)cc1` the Potency [2] was “inactive”.
In the case of `COc1ccc(Cl)cc1C(=O)NCCc1ccc(S(=O)(=O)NC(=O)NC2CCCCC2)cc1`, the Potency [2] is reported as “inactive”, the Potency [3] is reported as “inactive” and the Potency [4] is reported as “inactive”. The Potency [5] was “inactive”.
In the case of `Cc1onc(-c2c(Cl)cccc2Cl)c1C(=O)N[C@@H]1C(=O)N2[C@@H]1SC(C)(C)[C@@H]2C(=O)O`, the Potency [2] is reported as “inactive”, the Potency [3] is reported as “inactive” and the Potency [4] is reported as “inactive”. For the same compound, the Potency [5] was “inactive”.
